# Shown are actives, neighbours in structure and some others; about 2.9% of the full set was active somewhere.
# FBA Mtb inh: Mtb FBA enzyme inhibitors, primary screen, biochemical, fluorescence, strain H37Rv; Fructose-bisphosphate aldolase (Mycobacterium tuberculosis (strain ATCC 25618 / H37Rv)), …; inhibition, % at 1 µM; purified M. tuberculosis FBA, fluorescence read-out; hit rate 2.3% among 360,000;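 note: 0% = vehicle and 100% = reference inhibitor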
# Target sequence (P9WQA3 whole entry, looked up): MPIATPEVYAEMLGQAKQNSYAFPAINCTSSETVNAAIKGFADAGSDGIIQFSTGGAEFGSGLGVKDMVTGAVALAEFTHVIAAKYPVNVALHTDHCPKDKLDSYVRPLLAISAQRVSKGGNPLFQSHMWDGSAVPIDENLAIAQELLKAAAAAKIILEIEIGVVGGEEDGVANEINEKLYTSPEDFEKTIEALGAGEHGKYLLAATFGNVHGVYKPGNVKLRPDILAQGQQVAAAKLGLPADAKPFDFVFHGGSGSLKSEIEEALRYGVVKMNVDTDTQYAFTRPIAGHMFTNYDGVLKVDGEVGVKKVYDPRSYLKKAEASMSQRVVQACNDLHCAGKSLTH
# FadD28 binding: inhibitors of FadD28 bisubstrate probe binding, primary screen, biochemical, fluorescence polarization, single point | inhibition, % at 12.5 µM | hit rate 0.22% among 360,000 | Mycobacterium tuberculosis FadD28 fatty-acid-AMP ligase; in the data active = inhibition above about 8.5%, passing the limit was not always enough
# GDH-TPI counter-1: GDH-TPI coupling enzyme inhibitors, primary screen, artefact control for M. tuberculosis FBA inhibitor project, biochemical, absorbance, full deck; hit rate 1.2% among 360,000; GDH-TPI coupled enzyme counterscreen, NADH absorbance; AID 588335, 2011; inhibition, % at 4.8 µM; in the data active = inhibition above about 30%;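 note: 0% = DMSO wells and 100% = wells lacking the enzyme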
# Mtb hypoxia rep: PubChem AID 1159583 | M. tuberculosis hypoxia-regulated fluorescent reporter, fluorescence | fluorescence inhibition, % (test concentration not listed) | hit rate 0.1% among 300,000; in the data active = fluorescence inhibition mostly above about 23%, no sharp cut-off; inactive = mostly below about 17%
# BioA inh: M. tuberculosis BioA enzyme inhibitors, primary screen, biochemical, plate reader, single point, HTS; 7,8-diaminopelargonic acid synthase BioA (Mycobacterium tuberculosis); purified M. tuberculosis BioA enzyme; inhibition, % at 9.99 µM; hit rate 0.096% among 360,000; AID 602481, 2012; in the data active = inhibition above about 40%
# Mtb FBA inh conf: M. tuberculosis aldolase blockers, biochemical, fluorescence, strain H37Rv, confirmation. shares compounds with FBA Mtb inh. purified M. tuberculosis FBA, fluorescence read-out. inhibition, % at 1 µM. hit rate 78% among 5,600. AID 651616, 2012;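 note: 0% = vehicle wells and 100% = reference inhibitor wells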
# GDH-TPI counter-2: GDH-TPI coupling enzyme inhibitors, artefact control for M. tuberculosis FBA inhibitor project, biochemical, fluorescence, high throughput; inhibition, % at 1 µM; GDH-TPI coupled enzyme counterscreen; AID 652141, 2013; hit rate 81% among 5,600; shares compounds with FBA Mtb inh; in the data active = inhibition above about 10%
# * hit, by the source's call; . = no result given; + = active, no number. Cut-off read from the data, not from the text of the source, unless noted: active = inhibition above about 27%; inactive = the rest.
SMILES,FBA Mtb inh,FadD28 binding,GDH-TPI counter-1,Mtb hypoxia rep,BioA inh,Mtb FBA inh conf,GDH-TPI counter-2
CC(C)Cn1cc(C(=O)NCc2cccs2)c2c3ccccc3n(C)c2c1=O,33.8*,-2.4,14.1,4.9,0.2,191.8*,143.9*
COc1ccc2cc(S(=O)(=O)N3CCCC(C)C3)ccc2c1 (stereo not given),-0.4,-2.6,10.5,.,-1.1,.,.
CC1CCCN(S(=O)(=O)c2ccc3c(c2)c(=O)nc2ccccn23)C1 (stereo not given),65.6*,-2.4,11.9,8.0,0.0,89.0*,64.6*
COc1ccc(-c2cc(=Nc3ccc(C)cc3)c3ccccc3o2)cc1,28.6*,0.2,20.8,2.5,0.3,107.8*,76.6*
COc1ccccc1NS(=O)(=O)c1cccc(NC(=O)Nc2ccccc2)c1,4.0,-3.7,1.5,10.3,8.0,.,.
CC(Oc1ccc2c3c(c(=O)oc2c1)CCCC3)C(=O)NCC(O)c1ccccc1 (stereo not given),50.4*,0.2,18.8,-8.7,-2.5,165.4*,117.3*
O=c1c2c(nc3c(-c4cccc(Br)c4)c[nH]n13)CCCC2,-2.9,-0.5,12.4,-4.4,-1.1,.,.
CCOC(=O)c1sc2nc(C)nc(NCc3cccnc3)c2c1C,43.8*,-4.0,0.0,-1.9,.,107.5*,87.9*
COc1ccc(S(=O)(=O)NCCc2cn3nc(C)c(C)nc3n2)cc1,59.2*,-0.4,0.9,-8.3,-1.2,-4.1,-3.2
CCCCCCSc1cccc(-c2nc3cc(C)ccn3c2NCc2ccccc2)c1,27.8*,-1.6,18.7,0.9,-1.6,121.6*,104.4*
COc1cccc(-c2c(-c3cc(OC)cc(OC)c3)n(C)c3ccc(-c4ccc5[nH]ccc5c4)cc23)c1,42.2*,-1.9,24.4,18.4,-2.3,+,+
CC(=NNC(=O)Cn1c(C)nc2ccccc21)c1cccs1,.,.,.,5.3,.,.,.
Cc1ccc(C)c(Oc2coc3cc(OCC(=O)Nc4ccccc4C(C)C)ccc3c2=O)c1,.,.,.,15.3,.,.,.
COCCNC(=O)Cc1c(C)c2c(cc(C)c3c(C)coc32)oc1=O,37.9*,-3.0,1.4,10.2,-1.0,159.2*,124.6*
Cc1cc(=O)oc2cc(OCC(=O)N3CCOCC3)c(Cl)cc12,109.0*,-3.5,16.8,11.8,-1.2,+,+
CN(C)c1oc(-c2ccco2)nc1C#N,127.3*,0.0,16.0,11.4,.,.,.
Cc1ccccc1NC(=O)c1cnc2ccccn2c1=O,-0.3,-2.7,10.4,4.1,0.2,.,.
Cc1c(C)c2ccc(OCC(=O)N3CC[C@@]4(O)CCCC[C@H]4C3)c(C)c2oc1=O,36.2*,-1.1,3.9,.,21.7,104.2*,92.2*
C=CCOc1ccc(C=NNC(C)=O)cc1OCC,.,.,.,-3.0,.,.,.
C[C@H]1CN([C@@H](C)CO)C(=O)Cc2cc(NS(=O)(=O)c3cn(C)cn3)ccc2O[C@@H]1CN(C)C(=O)NC1CCCCC1,.,.,.,.,0.1,.,.
Nc1nccnc1C(=O)OCc1nc2sc3c(c2c(=O)[nH]1)CCCC3,40.3*,-3.8,9.1,-4.5,-1.0,+,+
COC(=O)/C(=N/Nc1ccccc1)N1CCCc2ccccc21,-1.6,-2.6,34.2*,.,0.2,.,.
COCC#Cc1ccc([C@@H]2[C@H](CO)N3CCCCN(C(=O)Nc4cc(F)ccc4F)C[C@@H]23)cc1,.,.,.,.,-3.7,.,.
CCOC(=O)N1CCN(C(=O)c2ccc3nc(-c4ccccc4)c(-c4ccccc4)nc3c2)CC1,35.3*,-0.2,24.8,4.5,0.2,99.4*,66.9*
Cc1ccc(CN2CCN(N=Cc3cccnc3)CC2)cc1,.,.,.,-1.2,.,.,.
SMILES,FBA Mtb inh,FadD28 binding,GDH-TPI counter-1,Mtb hypoxia rep,BioA inh,Mtb FBA inh conf,GDH-TPI counter-2
O=C(N/N=C/c1cccs1)c1ccccn1,-0.7,-0.3,23.3,.,.,.,.
CCCNC(=O)N1C[C@@H](O)COC[C@H]2O[C@@H](CC(=O)NCc3ccncn3)CC[C@@H]21,.,.,.,.,-0.4,.,.
COc1cnc(-c2cccc(C(F)(F)F)c2)[nH]c1=O,2.4,0.3,4.5,3.9,.,.,.
O=C(N[C@H]1CC[C@H](CCNS(=O)(=O)c2ccc(F)cc2)O[C@@H]1CO)c1cccc(F)c1,.,.,.,.,3.5,.,.
CCCCCn1c(N)c(C(=O)NCc2cccs2)c2nc3ccccc3nc21,.,.,.,-1.6,.,.,.
COc1cc(OC)cc(-c2nnc(Nc3nc4c(F)cccc4s3)o2)c1,30.3*,0.5,27.1,-9.0,.,83.8*,76.3*
CC(C)(C)OC(=O)CC1CC=CCC(CC(=O)NC(CO)Cc2ccccc2)C(=O)NC(Cc2c[nH]c3ccccc23)COC1=O (stereo not given),.,.,.,5.4,.,.,.
COc1ccc(-c2c(C)oc3c(CN4CCCCC4C)c(O)ccc3c2=O)cc1OC (stereo not given),41.8*,0.2,34.1*,7.2,3.5,-1.5,-6.3
COc1ccc2[nH]c(-c3cccc(F)c3)cc(=O)c2c1,41.4*,-1.9,2.6,-3.0,0.2,2.0,-4.2
NC(=O)c1nc(-c2ccccc2)c(-c2ccccc2)[nH]c1=O,67.0*,-0.2,13.1,9.1,.,37.0*,22.5*
Cc1ccc(-c2cc(C(=O)NCCc3ccc(S(N)(=O)=O)cc3)c3ccccc3n2)cc1,34.1*,0.0,13.0,4.2,.,176.7*,179.0*
CNc1cnc(-c2ccsc2)cn1,88.0*,-3.4,8.9,.,-0.7,134.1*,109.9*
Cc1cc2cc3c(cc2nc1SCC(=O)O)OCCO3,4.4,-0.9,33.3*,8.4,0.6,.,.
Nc1c(Cl)ncnc1NN=Cc1cccnc1,.,.,.,3.1,.,.,.
CC(C(=O)NC(C)(C)C)N1C(=O)c2cccc3cccc(c23)C1=O (stereo not given),27.2*,0.3,9.5,2.9,.,3.4,4.8
O=C(NN=Cc1ccc2ncccc2c1)c1cc(-c2cccs2)nc2ccccc12,.,.,.,4.4,.,.,.
COc1ccccc1C(=O)Nc1ccc2c(c1)C(=O)N(C)[C@@H]1CC[C@H](CC(=O)NCCc3ccncc3)O[C@@H]1CO2,.,.,.,.,0.3,.,.
CN1CCN(C(=O)C[C@H]2C[C@H]3c4cc(NS(=O)(=O)c5ccc(F)cc5)ccc4O[C@H]3[C@H](CO)O2)CC1,.,.,.,.,-0.8,.,.
O=C(C[C@H]1CC[C@H]2[C@@H](COC[C@@H](O)CN2Cc2cccc(F)c2)O1)NCc1cccc(F)c1,.,.,.,.,1.9,.,.

# Source: PubChem (several laboratories)
